Where “and” joins values, the source holds several entries; their conditions need not be identical. Equal entries are not always repeated. Unmarked numbers belong to inactive results. For some assays here: Entries with a potency or affinity are not part of this list. Calls of active or inactive are those of the source. Unless noted, the rule behind the calls is not given here.
Tests used:
[1] = antimalarial activity against Dd2 strain (AID 2302;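 active = growth inhibition above 50% at the single 2 µM test dose, taken to imply half-maximal potency below 2 µM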;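 note: 0% = DMSO untreated growth and 100% = chloroquine plus artemisinin killed control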); conditions: P. falciparum Dd2 in RBCs, LDH growth readout, 72 h; at 2 µM; stronger effect = higher value
[2] = HepG2 cytotoxicity, primary screen, cytotoxicity control for P. falciparum antimalarial project, cell-based, ATP luminescence (AID 2303;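 active = inhibition above 50%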;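 note: 0% = DMSO wells and 100% = digitonin-killed cells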); conditions: HepG2 viability, 24-48 h, at 10 µM, stronger effect = higher value
[3] = target: L-lactate dehydrogenase (Plasmodium falciparum (isolate CDC / Honduras)) (UniProt Q27743); experiment: PfLDH activity inhibition – cell lysate, 3D7 strain, counter-screen for P. falciparum growth inhibition project (AID 2304);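 note: 0% = vehicle and 100% = reference inhibitor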; conditions: P. falciparum 3D7 crude extract, LDH APAD/NBT absorbance; at 2 µM; stronger effect = higher value
[4] = inhibition of 3D7 malaria parasite growth – strain 3D7 (AID 2306);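 note: 0% = DMSO wells and 100% = chloroquine plus artemisinin control wells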; conditions: P. falciparum 3D7 erythrocytic growth, LDH absorbance, 72 h; at 2 µM; stronger effect = higher value
[5] = target: Calcium-dependent protein kinase 1 (Plasmodium falciparum (isolate 3D7)) (UniProt P62344); experiment: PfCDPK1 kinase inhibitors, biochemical, TCAMS library (AID 1159585; cut-off not given, nearly all actives have IC50 up to about 0.98 µM;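 note: inhibitors leave more ATP so luminescence rises with inhibition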); conditions: recombinant PfCDPK1, Kinase-Glo ATP depletion luminescence
[6] = target: Plasmodium falciparum protein kinase 6 (PK6, PF3D7_1337100) (UniProt Q8IDW1); experiment: PfPK6 kinase inhibitors, biochemical, TCAMS library (AID 1159586); conditions: recombinant PfPK6, Kinase-Glo ATP depletion luminescence
[7] = target: Protein kinase 7 (PK7), Plasmodium falciparum 3D7 (PF3D7_0213400) (UniProt Q7YTF7); experiment: inhibition of Plasmodium PK7 catalytic activity – biochemical, TCAMS antimalarial set, Kinase-Glo luminescence (AID 1159587); conditions: recombinant PfPK7, Kinase-Glo ATP depletion luminescence
[8] = target: Calcium-dependent protein kinase 4 (Plasmodium falciparum (isolate 3D7)) (UniProt Q8IBS5); experiment: PfCDPK4 kinase inhibitors, biochemical, TCAMS library (AID 1159588; cut-off not given, nearly all actives have IC50 up to about 0.91 µM); conditions: recombinant PfCDPK4, Kinase-Glo ATP depletion luminescence
Chain of Calcium-dependent protein kinase 4 (Plasmodium falciparum (isolate 3D7)) (Q8IBS5 whole entry, looked up): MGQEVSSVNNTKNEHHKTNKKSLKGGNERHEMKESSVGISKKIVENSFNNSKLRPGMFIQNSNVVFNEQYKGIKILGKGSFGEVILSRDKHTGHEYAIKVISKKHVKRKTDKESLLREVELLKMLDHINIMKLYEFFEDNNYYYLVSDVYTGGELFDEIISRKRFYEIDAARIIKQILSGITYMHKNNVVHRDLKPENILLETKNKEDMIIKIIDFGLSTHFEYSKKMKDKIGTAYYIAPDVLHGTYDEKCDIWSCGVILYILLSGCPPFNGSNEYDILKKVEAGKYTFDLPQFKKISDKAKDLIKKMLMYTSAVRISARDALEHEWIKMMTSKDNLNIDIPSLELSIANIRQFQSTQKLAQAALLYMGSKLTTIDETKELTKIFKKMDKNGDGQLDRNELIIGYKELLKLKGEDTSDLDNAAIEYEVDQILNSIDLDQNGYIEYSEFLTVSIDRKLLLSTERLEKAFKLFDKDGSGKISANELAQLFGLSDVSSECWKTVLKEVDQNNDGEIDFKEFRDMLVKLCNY

Chain of Calcium-dependent protein kinase 1 (Plasmodium falciparum (isolate 3D7)) (P62344 whole entry, looked up): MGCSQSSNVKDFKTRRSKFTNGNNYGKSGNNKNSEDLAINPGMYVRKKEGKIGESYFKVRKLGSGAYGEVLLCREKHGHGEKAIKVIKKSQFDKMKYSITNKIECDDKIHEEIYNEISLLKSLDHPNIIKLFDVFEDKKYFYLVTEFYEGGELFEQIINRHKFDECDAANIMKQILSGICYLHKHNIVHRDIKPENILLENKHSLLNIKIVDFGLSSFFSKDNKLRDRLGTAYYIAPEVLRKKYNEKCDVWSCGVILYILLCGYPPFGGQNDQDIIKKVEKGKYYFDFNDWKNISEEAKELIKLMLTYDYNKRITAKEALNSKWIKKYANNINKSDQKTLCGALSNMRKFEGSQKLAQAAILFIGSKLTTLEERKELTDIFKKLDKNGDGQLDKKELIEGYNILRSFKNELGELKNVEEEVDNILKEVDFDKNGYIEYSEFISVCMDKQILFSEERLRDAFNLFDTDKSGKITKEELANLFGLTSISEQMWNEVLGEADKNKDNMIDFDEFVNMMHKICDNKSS
Chain of Protein kinase 7 (PK7), Plasmodium falciparum 3D7 (PF3D7_0213400) (Q7YTF7 1-343): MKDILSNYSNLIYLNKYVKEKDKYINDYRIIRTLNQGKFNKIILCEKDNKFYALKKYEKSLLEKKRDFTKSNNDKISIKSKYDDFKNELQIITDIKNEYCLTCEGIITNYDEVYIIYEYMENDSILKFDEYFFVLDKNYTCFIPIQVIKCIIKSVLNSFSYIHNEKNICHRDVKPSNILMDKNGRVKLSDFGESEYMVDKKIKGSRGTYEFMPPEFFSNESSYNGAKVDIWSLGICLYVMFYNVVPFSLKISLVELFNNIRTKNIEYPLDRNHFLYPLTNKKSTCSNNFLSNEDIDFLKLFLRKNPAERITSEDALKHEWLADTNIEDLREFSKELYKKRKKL
Chain of L-lactate dehydrogenase (Plasmodium falciparum (isolate CDC / Honduras)) (Q27743 whole entry, looked up): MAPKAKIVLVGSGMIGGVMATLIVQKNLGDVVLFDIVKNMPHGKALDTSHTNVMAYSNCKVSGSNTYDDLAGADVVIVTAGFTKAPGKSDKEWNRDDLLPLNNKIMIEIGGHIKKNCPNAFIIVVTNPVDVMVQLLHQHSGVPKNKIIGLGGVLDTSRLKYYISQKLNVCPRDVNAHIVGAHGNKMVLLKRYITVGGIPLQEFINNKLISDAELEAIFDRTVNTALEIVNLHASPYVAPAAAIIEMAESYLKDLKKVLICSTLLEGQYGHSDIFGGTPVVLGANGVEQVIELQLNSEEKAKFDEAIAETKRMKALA
Chain of Plasmodium falciparum protein kinase 6 (PK6, PF3D7_1337100) (Q8IDW1 1-305): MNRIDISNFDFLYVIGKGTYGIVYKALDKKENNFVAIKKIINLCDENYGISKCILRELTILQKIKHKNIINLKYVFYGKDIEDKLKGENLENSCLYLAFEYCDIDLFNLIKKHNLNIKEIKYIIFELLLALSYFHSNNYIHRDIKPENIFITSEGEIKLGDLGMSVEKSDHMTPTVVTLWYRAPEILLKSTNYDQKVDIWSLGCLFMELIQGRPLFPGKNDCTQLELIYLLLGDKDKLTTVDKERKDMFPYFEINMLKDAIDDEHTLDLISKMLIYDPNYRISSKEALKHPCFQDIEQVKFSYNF

| Structure (SMILES) | growth inhibition [1] | inhibition [2] | inhibition [3] | growth inhibition [4] | outcome [5] | outcome [6] | outcome [7] | outcome [8] |
| --- | --- | --- | --- | --- | --- | --- | --- | --- |
| C/C=C1\CN2CC[C@H]1C[C@H]2[C@H](O)c1ccnc2ccc(O)cc12 | -1% | -15% | -3% | 98% (active) | inactive | inactive | inactive | inactive |
| Cn1nc(-c2ccc(S(=O)(=O)N3CCC(CN4CCC(c5c[nH]c6ccccc56)CC4)CC3)s2)cc1C(F)(F)F | 48% | 16% | -6% | 93% (active) | inactive | inactive | inactive | inactive |
| COc1ccc(CCNCc2ccc3nc(N)cc(C)c3c2)cc1 | 86% (active) | 23% | -5% | 100% (active) | inactive | inactive | inactive | inactive |
| CC(=O)N(Cc1ccccc1-c1ccc(CNCCc2ccccc2)cc1)C1CCN(Cc2ccccc2)CC1 | 85% (active) | 24% | 3% | 101% (active) | inactive | inactive | inactive | inactive |
| CN(C(=O)OCc1ccccc1)C1CCC(CCN2CCC3(CC2)C(=O)NCN3c2cccc(C(F)(F)F)c2)(c2ccccc2)CC1 (stereo unspecified) | 72% (active) | 19% | -2% | 80% (active) | inactive | inactive | inactive | inactive |
| O=C(/C=C/c1ccsc1)NC1CCC(CN2CCC(c3c[nH]c4ccccc34)CC2)CC1 (stereo unspecified) | 20% | 29% | -1% | 82% (active) | inactive | inactive | inactive | inactive |
| CCN(CC)CCOC(=O)C(OC)(c1ccccc1)c1ccccc1 | 6% | -4% | 2% | 97% (active) | inactive | inactive | inactive | inactive |
| Cc1cc(NC(=O)[C@@H](Nc2ccc(C#N)c3ccccc23)C2CCCCC2)ccc1F | 83% (active) | 10% | 0% | 95% (active) | inactive | inactive | inactive | inactive |
| CC[C@H]1CN2CC[C@@H]1C[C@H]2[C@H](O)c1ccnc2ccc(Cl)cc12 | 98% (active) | -3% | 2% | 100% (active) | inactive | inactive | inactive | inactive |
| C=Cc1cc(OC)c2c(c1)c(=O)oc1c2cc(OC)c2c(O)ccc([C@H]3O[C@H]([C@@H](C)O)[C@H](O)[C@H]3O)c21 | 41% | 33% | 0% | 95% (active) | inactive | inactive | inactive | inactive |
| CC(Cc1ccc(OCc2ccccc2)c(Cl)c1)NCC(O)c1cccc(C(F)(F)F)c1 (stereo unspecified) | 95% (active) | -2% | -4% | 97% (active) | inactive | inactive | inactive | inactive |
| CCOc1ccc(CN(CCc2ccc3c(c2)OCO3)Cc2cc(OC)ccc2O)cc1 | 88% (active) | 3% | -4% | 96% (active) | inactive | inactive | inactive | inactive |
| Cc1ccc(/C=C/C(=O)NC2CCC(CN3CCC(c4c[nH]c5ccccc45)CC3)CC2)cc1 (stereo unspecified) | 66% (active) and 69% (active) | 32% and 41% | -2% and 3% | 101% (active) | inactive | inactive | inactive | inactive |
| COc1cc(C=CC(=O)N2CCC(CN3CCC(c4c[nH]c5ccccc45)CC3)CC2)cc(OC)c1 | 8% | 19% | 4% | 95% (active) | inactive | inactive | inactive | inactive |
| CC(C)(C)c1ccc(Cn2nc(C(=O)N3CCN(C(=O)C4CCCO4)CC3)c3ccccc32)cc1 (stereo unspecified) | 83% (active) | -2% | -3% | 90% (active) | inactive | inactive | inactive | inactive |
| O=C(/C=C/c1ccc2ccccc2c1)NC1CCC(CN2CCC(c3c[nH]c4ccccc34)CC2)CC1 (stereo unspecified) | 88% (active) | 28% | 4% | 100% (active) | inactive | inactive | inactive | inactive |
| CC[C@H]1CN2CC[C@H]1C[C@@H]2[C@@H](O)c1ccnc2ccccc12 | 20% | 10% | -4% | 98% (active) | inactive | inactive | inactive | inactive |
| COCC(=O)N(Cc1ccccc1-c1cccc(CNCCc2ccccc2)c1)C1CCN(Cc2ccccc2)CC1 | 36% | 21% | 3% | 93% (active) | inactive | inactive | inactive | inactive |
| CNCCc1c(O)ccc2ccccc12 | -1% | 6% | 2% | 94% (active) | inactive | inactive | inactive | inactive |
| Cc1[nH]c2ccccc2c1C1=CCN(C[C@H]2C[C@@H]2C(=O)c2ccccc2)CC1 | 88% (active) | 18% | -3% | 95% (active) | inactive | inactive | inactive | inactive |
| O=C(Nc1ccccc1OC(F)(F)F)NC1CCC(CN2CCC(c3c[nH]c4ccccc34)CC2)CC1 (stereo unspecified) | 60% (active) and 70% (active) | 33% and 35% | 6% and 8% | 101% (active) and 99% (active) | inactive | inactive | inactive | inactive |
| CC[C@H]1CN2CC[C@@H]1C[C@@H]2[C@@H](O)c1cc(-c2ccc(F)cc2)nc2ccc(OC)cc12 | 64% (active) | 18% | -4% | 98% (active) | inactive | inactive | inactive | inactive |

From PubChem BioAssay
